Results filed as inconclusive are left out. Where a call stands in place of a potency, no number is given. Activity calls are given as the source filed them. The call rests on the fitted dose curve; in most records, active means well fitted inhibition curve with a large enough effect; inconclusive means small, poorly fitted or top-dose-only effect; inactive means no such curve, though single readings can be large or run the other way.
assay: P-glycoprotein substrates identified in KB-3-1 adenocarcinoma cell line, qHTS therapeutic library screen (AID 1346986); details: KB-3-1 parental cells viability, CellTiter-Glo, 72 h; series mostly up to 44.5 µM; further: nearly all actives have a fitted effect of over 60% in size
Summary of the method: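 Dose-response cytotoxicity, KB-3-1 vs P-gp-high KB-8-5-11, no colchicine in assay medium. Read: CellTiter-Glo at 72 h.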

| SMILES | Potency | outcome |
| --- | --- | --- |
| C=C1CCC2C(C)(C(=O)O)CCCC2(C)C1CC/C(C)=C\CO (stereo not drawn) | inactive | – |
| COc1c2c(c(C)c3c1C(=O)OC3)OC1(C)CC(O)C34OC(OC)(CCC3(C)C1C2)OC4(C)CO (stereo not drawn) | inactive | – |
| N=C(N)c1ccc2nc(-c3cc(CC(=O)NC(CC(=O)O)C(=O)O)cc(-c4cc(S(N)(=O)=O)ccc4O)c3O)[nH]c2c1 (stereo not drawn) | inactive | – |
| COc1ccnc(CCc2nc3ncccc3[nH]2)c1 | inactive | – |
| COc1cc(/C=C/C(=O)OC[C@H]2O[C@@H](OC3CC(C)=C(C(=O)O)C(C)(C)C3)[C@H](O)[C@@H](O)[C@@H]2O)cc(OC)c1O (stereo partly drawn) | inactive | – |
| CC/C=C/C=C/C1(C)OC(CC(CO)OC)=CC1=O (stereo not drawn) | inactive | – |
| COc1cccc(Cn2ncc3c4sc(S(C)=O)cc4n(C)c3c2=O)c1 (stereo not drawn) | inactive | – |
| COc1cc(OC)cc(-c2ccc3c(-c4ccc(F)cc4)[nH]nc3n2)c1 | inactive | – |
| CC(=O)OCC1=C[C@@H]2OC(=O)C3=CO[C@@H](O[C@@H]4O[C@H](CO)[C@@H](O)[C@H](O)[C@H]4O)[C@H]1[C@@H]32 | inactive | – |
| O=C(NCC(=O)N1CCCC1)Nc1ccc2ccccc2c1 | inactive | – |
| CC(C)(O)C1OC1C1=CC(=O)C2(C)OC2C1O (stereo not drawn) | inactive | – |
| CC(C)=CC1C[C@](C)(O)[C@@H]2[C@H]3CCC4[C@@]5(C)CC[C@H](O[C@@H]6OC[C@H](O)[C@H](O[C@@H]7O[C@H](CO[C@@H]8O[C@H](CO)[C@@H](O)[C@H](O)[C@H]8O)[C@@H](O)[C@H](O)[C@H]7O)[C@H]6O[C@@H]6O[C@@H](C)[C@H](O)[C@@H](O)[C@H]6O)C(C)(C)[C@@H]5CC[C@@]4(C)[C@@]34CO[C@@]2(C4)O1 (stereo partly drawn) | – | inactive [at 9.29 µM] |
| CC1(C)CCCC2(C)c3c4c(c(=O)oc(=O)c3=CCC12)=CCC1C(C)(C)CCCC41C (stereo not drawn) | inactive | – |
| COC(=O)C1=CO[C@@H](O[C@@H]2O[C@H](CO)[C@@H](O)[C@H](O)[C@H]2O)[C@@H]2[C@@H](CO)[C@@H](O)C(O)[C@H]12 (stereo partly drawn) | inactive | – |
| CC1(C)C[C@H](O)C[C@@]2(C)[C@H]1[C@H](O)C=C1COC(=O)[C@@]12O | inactive | – |
| C=C1CC23CC1CCC2C12OC(=O)C(C)(C(O)C(O)C1O)C2C3C(=O)O (stereo not drawn) | inactive | – |
| C[C@@H]1C[C@@H](O)[C@@]23CO[C@]2(CO)C[C@@H](O)CC3[C@@]12CC(c1ccoc1)OC2=O (stereo partly drawn) | inactive | – |
| Cc1c(-c2ccc3c(c2)OCO3)oc2ccc(C(O)C(C)O)cc12 (stereo not drawn) | inactive | – |
| N#CN1CCC[C@@H](n2nc(-c3ccc(Oc4ccc(F)cc4F)cc3)c(C(N)=O)c2N)C1 | inactive | – |

| SMILES | Potency | outcome |
| --- | --- | --- |
| CC1CC(O)/C=C/C(O)/C=C\C(=O)O1 (stereo not drawn) | inactive | – |
| CC1(C)C2CCC1(C)C(OC(=O)C(O)(CC(=O)O)CC(=O)O)C2 (stereo not drawn) | inactive | – |
| Nc1nc2c(nc(Sc3ccc(Cl)cc3)n2[C@@H]2O[C@@H]3COP(=O)(O)O[C@H]3[C@H]2O)c(=O)[nH]1 | inactive | – |
| COc1cc(C2CC(=O)Nc3c2cc(Br)c2ccccc32)cc(OC)c1OC (stereo not drawn) | inactive | – |
| O=C(O)[C@H](Cc1ccccc1)Oc1ccc(-c2ccccc2)cc1 | inactive | – |
| N#Cc1ccc(C2CCCc3cncn32)cc1 (stereo not drawn) | inactive | – |
| CC1=C(CC/C(C)=C/C(=O)O)[C@@]2(C)CCCC(C)(C)C2CC1=O (stereo partly drawn) | inactive | – |
| CCCc1[nH]nc2c1C(c1cc(Cl)cc(Cl)c1O)C(C#N)=C(N)O2 (stereo not drawn) | inactive | – |
| Cc1nnc(-c2ccc3occ(-c4ccc(S(C)=O)cc4)c3c2)o1 (stereo not drawn) | inactive | – |
| C=C[C@H]1[C@H](O[C@@H]2O[C@H](CO)[C@@H](O)[C@H](O)[C@H]2O)OC=C2C(=O)N3Cc4c([nH]c5ccccc5c4=O)[C@@H]3C[C@H]21 | inactive | – |
| CCC(C)/C=C(C)/C=C/C1=CC2=C(Cl)C(=O)C(C)(OC(C)=O)C(=O)C2=CN1CCCCC(N)C(=O)O (stereo not drawn) | inactive | – |
| C[C@@H]1O[C@@H](O[C@H]2[C@H](OC(=O)[C@]34CCC(C)(C)C[C@H]3C3=CCC5[C@@]6(C)C[C@@H](O)[C@@H](O[C@@H]7O[C@H](CO)[C@@H](O)[C@H](O)[C@H]7O)[C@@](C)(CO)C6[C@H](O)C[C@@]5(C)[C@]3(C)CC4)OC[C@H](O)[C@@H]2O)[C@H](O)[C@H](O[C@@H]2OC[C@](O)(CO)[C@H]2O)[C@H]1O[C@@H]1OC[C@@H](O)[C@H](O[C@H]2O[C@H](C)[C@@H](O)[C@H](O)[C@@H]2O)[C@H]1O (stereo partly drawn) | – | inactive [at 9.29 µM] |
| CC(=O)c1[nH]cc(CCC(=O)O)c1CC(=O)O | inactive | – |
| CC1(CO)CCCC2(C)C3COC(=O)C3=CC(O)C12 (stereo not drawn) | inactive | – |
| C=C1CC2C3(C)C(O)CC(=O)C(C)(C)C3C(O)C(OC(C)=O)C2(C)C2C(=O)OC(C)(C(=O)OC)C(=O)C12C (stereo not drawn) | inactive | – |
| COc1cccc(CN(C(=O)CC(C)(C)C)C2CC(C(=O)N3CCNCC3)N(Cc3ccc4c(c3)OCO4)C2)c1 (stereo not drawn) | inactive | – |
| C/C=C(\C)C(=O)OC[C@H]1O[C@H](O[C@H]2O[C@H](CO)[C@@H](O)[C@H](O)[C@H]2O[C@@H]2O[C@H](CO)[C@@H](O)[C@H](O)[C@H]2O)[C@H](O[C@@H]2O[C@H](CO)[C@@H](O)[C@H](O)[C@H]2O)[C@@H](O)[C@@H]1O | inactive | – |
| CSCC1OC(n2cnc3c(N)ncnc32)C(O)C1O (stereo not drawn) | inactive | – |
| CC(=O)O[C@@H]1[C@H](O[C@@H]2O[C@H](CO)[C@@H](O)[C@H](O)[C@H]2O)[C@@H](O[C@@H]2O[C@@H](C)[C@H](O)[C@@H](O[C@@H]3O[C@H](CO)[C@@H](O)[C@H](O)[C@H]3O)[C@H]2O)[C@H](OC(=O)[C@]23CCC(C)(C)C[C@H]2C2=CCC4[C@@]5(C)C[C@H](O)[C@H](O[C@@H]6O[C@H](C(=O)O)[C@@H](O)[C@H](O)[C@H]6O)[C@@](C)(C(=O)O)C5CC[C@@]4(C)[C@]2(C)CC3)O[C@@H]1C (stereo partly drawn) | – | inactive [at 9.29 µM] |

— PubChem BioAssay (NCATS)
